Source: the supplement of paper PMC11150407
In all, about 3,000 compounds went through this assay and about 45 (2%) showed an effect of 50% or more. For the sample, strong results were picked, then their nearest neighbours and some compounds at random.

What follows are compounds tested on MOLM1 and UCSD/AML1 (averaged) (assay: cell viability relative to DMSO control (POC); higher = less growth inhibition). Conditions: 1 µM; 72 h.
Experimental: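 Primary viability screen in the 3q26 EVI1-high AML cell lines MOLM1 and UCSD/AML1, compounds at 1 uM for 72 h. ATP CellTiter-Glo read-out given as percent viable over DMSO control (POC), averaged over duplicates. This mapping covers the TimTec NDL-3000 natural derivative library, whose compounds are identified by TimTec catalogue codes (ST...).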

Structure (SMILES) | cell viability [%]
Cc1ccc(NC(=O)CSc2nc3c(=O)[nH]cnc3n2CC2CCCO2)c(Cl)c1 (configuration not stated) | 98.7
N#CC1=C(N)Oc2cc(O)ccc2C1c1ccccc1F (configuration not stated) | 13.8
O=c1ccoc2ccccc12 | 93.1
Cc1cc(C)c(NC(=O)Cn2c(=O)cc(C(=O)N3CCCCC3)c3ccccc32)c(C)c1 | 99.4
COc1ccc(OC)c2c(C)cc(SCC(=O)c3ccc4c(c3)OCCO4)nc12 | 101
CCOc1ccccc1C1CCCC2(O)CCN(CC(=O)NCc3ccco3)CC12 (configuration not stated) | 99.5
CC(=O)OC1CC(n2cc(C)c(=O)[nH]c2=O)OC1CO (configuration not stated) | 98.2
CCN(CC)c1ccc2cc(-c3ccc(OC)cc3)c(=O)oc2c1 | 88.7
COC(=O)C1=C(C)NC(SC)=C(C#N)C1c1cc(OC)c(OC)c(OC)c1 (configuration not stated) | 18.3
COc1ccc(-c2cc(C(F)(F)F)nc(SC3CC(O)C4OCC3O4)n2)cc1OC (configuration not stated) | 98.4
COc1ccc(C(=O)/C=C/c2ccccc2)c(O)c1 | 101
CCOc1ccc2oc(=O)cc(CN3CCN(CC(=O)Nc4cc(F)ccc4F)CC3)c2c1 | 98.5
O=C(N/N=C\c1cc(Br)cc(Br)c1OC(=O)c1cccc(F)c1)c1ccc2c(c1)OCO2 | 64.1
COc1ccc2c(=O)cc(C(Cl)(Cl)Cl)oc2c1 | 5.13
CCOC(=O)c1ccc2nc3c(=O)[nH]c(=O)nc-3n(CCc3ccc(OC)c(OC)c3)c2c1 | 99.7
COc1cc(C(=O)N2CCN(c3cccc(C)c3C)CC2)cc(OC)c1OC | 12.5
O=C(CCNc1cccc(Cl)c1)c1cc2ccccc2oc1=O | 115
COc1ccc(C=O)cc1COc1ccc2c(c1)CCC2 | 47.2
O=C(c1ccccc1)N1CCN(CC(O)Cn2c3ccccc3c3ccccc32)CC1 (configuration not stated) | 99.4

Structure (SMILES) | cell viability [%]
COc1ccc2[nH]cc(CCNC(=O)c3nn(-c4ccccc4)nc3C)c2c1 | 107
CCN(CC)CCC(=O)c1ccc(OC)c(OC)c1 | 98.6
CC(C)COc1ccc(C(=O)N/C(=C\c2ccccc2)C(=O)NCCNC(=O)/C(=C\c2ccccc2)NC(=O)c2ccc(OCC(C)C)cc2)cc1 | 103
COc1ccc(C(=O)/C=C2\C(=O)Nc3ccccc32)cc1OC | 52.3
Cc1cccc(NC(=O)CSc2nc3c(=O)[nH]cnc3n2C)c1C | 95.1
CCC1C/C(=C\c2ccc(OC)cc2)C(=O)/C(=C/c2ccc(OC)cc2)C1 (configuration not stated) | 12.8
COc1cc(C(=O)N2c3ccccc3C(C)=CC2(C)C)cc(OC)c1OC | 29.3
COC(=O)C1=C(C)NC2=C(C(=O)CCC2)C1c1cc(OC)c(OC)c(OC)c1 (configuration not stated) | 94.9
Cc1cc(C)c(NC(=O)Cn2c(=O)cc(C(=O)N3CCc4ccccc4C3)c3ccccc32)c(C)c1 | 100
CCCCCOc1ccc(C2=NOC(=O)/C2=C\c2cc(Cl)ccc2O)cc1 | 92.3
CC(NC(=O)c1ccccc1)C(=O)O (configuration not stated) | 99.5
COc1cccc(NC(=O)Cn2c(=O)cc(C(=O)N3CCCC3)c3ccccc32)c1 | 102
Cc1cc2c(C(C)C)c(O)c(O)c(C=NCCN3CCN(C)CC3)c2c(O)c1-c1c(C)cc2c(C(C)C)c(O)c(O)c(C=NCCN3CCN(C)CC3)c2c1O | 98.8
O=c1cc(-c2ccc(Br)cc2)oc2ccc(Cl)cc12 | 96
NC(=O)CC1CCCCN1 (configuration not stated) | 126
COC(=O)C1=C(C)NC(SCC(=O)c2ccc3c(c2)OCO3)=C(C#N)C1c1cccs1 (configuration not stated) | 95.7
COC(=O)c1ccc2c(c1)C(=O)/C(=C/c1ccc(O)c(OC)c1)O2 | 84.6
CC(Cl)COC(=O)/C=C/c1ccc([N+](=O)[O-])cc1 (configuration not stated) | 108
